Laboratory results as given in ChEMBL document CHEMBL1961873, “Compounds: GSK PKIS; Assays: Nanosyn kinase panel” (2012).

Key:
[1] = target: T1, Inhibitor of nuclear factor kappa-B kinase subunit epsilon (Homo sapiens) (UniProt Q14164); details: at 1 µM;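 further: reported values are averaged percent inhibition figures against human IKKε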
T1 sequence (whole entry): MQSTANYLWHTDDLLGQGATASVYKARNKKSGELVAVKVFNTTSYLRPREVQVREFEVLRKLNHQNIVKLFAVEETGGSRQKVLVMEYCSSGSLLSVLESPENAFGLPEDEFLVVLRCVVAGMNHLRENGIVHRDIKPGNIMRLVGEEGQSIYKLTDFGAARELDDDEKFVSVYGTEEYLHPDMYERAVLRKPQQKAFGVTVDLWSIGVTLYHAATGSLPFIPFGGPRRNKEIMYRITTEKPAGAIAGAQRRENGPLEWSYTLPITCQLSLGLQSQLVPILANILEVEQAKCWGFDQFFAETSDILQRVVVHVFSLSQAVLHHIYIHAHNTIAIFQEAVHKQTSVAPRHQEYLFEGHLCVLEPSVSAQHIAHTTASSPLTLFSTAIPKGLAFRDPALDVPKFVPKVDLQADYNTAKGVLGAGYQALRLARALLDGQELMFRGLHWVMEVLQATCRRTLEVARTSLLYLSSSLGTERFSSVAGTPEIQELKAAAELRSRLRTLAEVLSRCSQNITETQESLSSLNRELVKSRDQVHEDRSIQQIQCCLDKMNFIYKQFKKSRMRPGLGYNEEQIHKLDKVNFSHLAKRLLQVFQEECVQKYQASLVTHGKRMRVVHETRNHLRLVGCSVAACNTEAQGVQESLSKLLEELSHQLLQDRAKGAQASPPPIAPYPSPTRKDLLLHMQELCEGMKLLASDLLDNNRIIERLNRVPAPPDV

[2] = target: T2, Serine/threonine-protein kinase Nek1 (Homo sapiens) (UniProt Q96PY6); details: at 0.1 µM
T2 sequence (whole entry): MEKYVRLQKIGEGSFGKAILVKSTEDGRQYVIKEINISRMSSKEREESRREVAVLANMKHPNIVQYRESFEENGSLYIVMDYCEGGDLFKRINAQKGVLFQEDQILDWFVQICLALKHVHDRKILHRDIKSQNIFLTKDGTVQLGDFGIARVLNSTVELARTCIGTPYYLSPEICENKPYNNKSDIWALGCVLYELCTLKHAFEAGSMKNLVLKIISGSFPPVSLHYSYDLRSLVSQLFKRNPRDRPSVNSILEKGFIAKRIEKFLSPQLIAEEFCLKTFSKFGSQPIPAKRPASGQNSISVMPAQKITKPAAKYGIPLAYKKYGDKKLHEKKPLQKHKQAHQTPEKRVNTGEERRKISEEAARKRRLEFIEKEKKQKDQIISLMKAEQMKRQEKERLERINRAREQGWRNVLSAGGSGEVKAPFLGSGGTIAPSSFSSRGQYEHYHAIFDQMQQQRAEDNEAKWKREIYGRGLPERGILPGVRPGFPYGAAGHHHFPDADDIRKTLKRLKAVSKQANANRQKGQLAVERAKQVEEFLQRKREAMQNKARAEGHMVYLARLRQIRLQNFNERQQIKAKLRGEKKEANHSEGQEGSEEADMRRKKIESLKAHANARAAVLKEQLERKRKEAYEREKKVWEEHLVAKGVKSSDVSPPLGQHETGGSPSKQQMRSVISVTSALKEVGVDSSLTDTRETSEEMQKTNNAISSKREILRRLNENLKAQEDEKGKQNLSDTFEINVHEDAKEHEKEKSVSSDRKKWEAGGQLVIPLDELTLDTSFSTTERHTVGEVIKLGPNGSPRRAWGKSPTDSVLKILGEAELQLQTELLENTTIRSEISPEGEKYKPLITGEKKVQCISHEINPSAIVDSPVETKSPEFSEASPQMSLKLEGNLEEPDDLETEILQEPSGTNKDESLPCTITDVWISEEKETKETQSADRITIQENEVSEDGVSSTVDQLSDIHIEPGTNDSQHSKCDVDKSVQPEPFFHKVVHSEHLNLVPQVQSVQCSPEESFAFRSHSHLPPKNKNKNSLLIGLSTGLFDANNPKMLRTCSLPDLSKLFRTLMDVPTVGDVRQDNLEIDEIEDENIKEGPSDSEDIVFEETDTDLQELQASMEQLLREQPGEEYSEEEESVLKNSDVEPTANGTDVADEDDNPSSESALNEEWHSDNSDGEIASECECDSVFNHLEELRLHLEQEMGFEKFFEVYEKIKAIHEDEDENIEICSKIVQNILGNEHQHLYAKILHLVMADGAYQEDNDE

[3] = target: T2, Serine/threonine-protein kinase Nek1 (Homo sapiens); details: at 1 µM
[4] = target: T3, Serine/threonine-protein kinase Nek2 (Homo sapiens) (UniProt P51955); details: at 0.1 µM
T3 sequence (whole entry): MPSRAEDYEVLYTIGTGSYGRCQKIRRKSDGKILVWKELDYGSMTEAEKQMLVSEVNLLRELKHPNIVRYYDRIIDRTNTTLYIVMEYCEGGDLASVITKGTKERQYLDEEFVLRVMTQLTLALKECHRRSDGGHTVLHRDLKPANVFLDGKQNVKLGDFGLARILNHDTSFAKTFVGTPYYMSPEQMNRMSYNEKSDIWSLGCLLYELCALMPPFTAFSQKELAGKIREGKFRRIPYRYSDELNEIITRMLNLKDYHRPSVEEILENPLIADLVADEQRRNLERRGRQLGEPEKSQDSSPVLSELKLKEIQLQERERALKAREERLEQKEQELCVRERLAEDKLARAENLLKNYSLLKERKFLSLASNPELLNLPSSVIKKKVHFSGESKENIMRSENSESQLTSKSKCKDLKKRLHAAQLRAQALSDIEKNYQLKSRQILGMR

[5] = target: T3, Serine/threonine-protein kinase Nek2 (Homo sapiens); details: at 1 µM
[6] = target: Serine/threonine-protein kinase Nek6 (Homo sapiens) (UniProt Q9HC98); details: at 0.1 µM
Serine/threonine-protein kinase Nek6 (Homo sapiens), sequence (Q9HC98 whole entry): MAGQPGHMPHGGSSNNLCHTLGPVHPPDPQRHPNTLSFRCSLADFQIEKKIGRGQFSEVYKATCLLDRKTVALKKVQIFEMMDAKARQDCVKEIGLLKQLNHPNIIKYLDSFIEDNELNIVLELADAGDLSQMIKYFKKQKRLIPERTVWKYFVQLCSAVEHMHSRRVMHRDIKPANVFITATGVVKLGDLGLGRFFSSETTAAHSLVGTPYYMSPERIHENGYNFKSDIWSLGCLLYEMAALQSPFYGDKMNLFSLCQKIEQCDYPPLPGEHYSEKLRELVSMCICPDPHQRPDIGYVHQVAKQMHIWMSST

[7] = target: Serine/threonine-protein kinase Nek6 (Homo sapiens) (UniProt Q9HC98); details: at 1 µM
[8] = target: Serine/threonine-protein kinase Nek7 (Homo sapiens) (UniProt Q8TDX7); details: at 0.1 µM
Serine/threonine-protein kinase Nek7 (Homo sapiens), sequence (Q8TDX7 whole entry, looked up): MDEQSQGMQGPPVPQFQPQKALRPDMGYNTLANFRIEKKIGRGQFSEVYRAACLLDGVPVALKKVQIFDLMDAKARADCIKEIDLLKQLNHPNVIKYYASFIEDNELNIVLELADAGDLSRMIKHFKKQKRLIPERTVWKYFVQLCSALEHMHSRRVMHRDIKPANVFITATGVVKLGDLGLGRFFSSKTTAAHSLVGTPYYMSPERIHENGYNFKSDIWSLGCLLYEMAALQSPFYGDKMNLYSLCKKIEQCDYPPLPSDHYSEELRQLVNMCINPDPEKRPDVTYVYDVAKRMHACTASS

[9] = target: Serine/threonine-protein kinase Nek7 (Homo sapiens) (UniProt Q8TDX7); details: at 1 µM
[10] = target: T4, Serine/threonine-protein kinase Nek9 (Homo sapiens) (UniProt Q8TD19); details: at 0.1 µM
T4 sequence (whole entry): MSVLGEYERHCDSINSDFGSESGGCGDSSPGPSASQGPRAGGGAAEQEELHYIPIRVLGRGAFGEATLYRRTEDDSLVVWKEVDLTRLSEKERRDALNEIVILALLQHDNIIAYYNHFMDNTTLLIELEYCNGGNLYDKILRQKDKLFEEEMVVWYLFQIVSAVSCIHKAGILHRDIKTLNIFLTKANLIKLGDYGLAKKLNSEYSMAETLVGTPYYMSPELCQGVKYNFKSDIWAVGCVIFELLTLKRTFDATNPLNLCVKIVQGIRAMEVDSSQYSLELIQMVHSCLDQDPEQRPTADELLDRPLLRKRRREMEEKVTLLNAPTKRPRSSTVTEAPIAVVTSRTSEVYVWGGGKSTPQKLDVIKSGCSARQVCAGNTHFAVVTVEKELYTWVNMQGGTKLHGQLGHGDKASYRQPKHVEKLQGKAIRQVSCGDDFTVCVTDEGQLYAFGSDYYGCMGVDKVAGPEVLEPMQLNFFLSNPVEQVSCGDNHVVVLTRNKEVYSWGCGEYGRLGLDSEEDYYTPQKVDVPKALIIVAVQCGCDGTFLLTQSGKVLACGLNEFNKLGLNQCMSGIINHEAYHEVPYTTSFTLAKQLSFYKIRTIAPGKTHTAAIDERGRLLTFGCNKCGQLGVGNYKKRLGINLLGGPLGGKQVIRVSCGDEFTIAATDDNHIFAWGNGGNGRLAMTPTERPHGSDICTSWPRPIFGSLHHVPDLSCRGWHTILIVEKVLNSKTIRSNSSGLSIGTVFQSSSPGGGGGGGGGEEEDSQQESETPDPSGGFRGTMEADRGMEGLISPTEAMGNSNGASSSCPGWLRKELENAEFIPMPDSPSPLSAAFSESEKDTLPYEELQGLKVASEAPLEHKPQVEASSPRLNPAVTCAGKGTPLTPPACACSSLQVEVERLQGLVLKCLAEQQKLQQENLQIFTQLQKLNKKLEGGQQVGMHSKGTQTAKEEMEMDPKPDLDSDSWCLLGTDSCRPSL

[11] = target: T4, Serine/threonine-protein kinase Nek9 (Homo sapiens); details: at 1 µM
[12] = target: Serine/threonine-protein kinase PLK1 (Homo sapiens) (UniProt P53350); details: at 0.1 µM
Serine/threonine-protein kinase PLK1 (Homo sapiens), sequence (P53350 whole entry): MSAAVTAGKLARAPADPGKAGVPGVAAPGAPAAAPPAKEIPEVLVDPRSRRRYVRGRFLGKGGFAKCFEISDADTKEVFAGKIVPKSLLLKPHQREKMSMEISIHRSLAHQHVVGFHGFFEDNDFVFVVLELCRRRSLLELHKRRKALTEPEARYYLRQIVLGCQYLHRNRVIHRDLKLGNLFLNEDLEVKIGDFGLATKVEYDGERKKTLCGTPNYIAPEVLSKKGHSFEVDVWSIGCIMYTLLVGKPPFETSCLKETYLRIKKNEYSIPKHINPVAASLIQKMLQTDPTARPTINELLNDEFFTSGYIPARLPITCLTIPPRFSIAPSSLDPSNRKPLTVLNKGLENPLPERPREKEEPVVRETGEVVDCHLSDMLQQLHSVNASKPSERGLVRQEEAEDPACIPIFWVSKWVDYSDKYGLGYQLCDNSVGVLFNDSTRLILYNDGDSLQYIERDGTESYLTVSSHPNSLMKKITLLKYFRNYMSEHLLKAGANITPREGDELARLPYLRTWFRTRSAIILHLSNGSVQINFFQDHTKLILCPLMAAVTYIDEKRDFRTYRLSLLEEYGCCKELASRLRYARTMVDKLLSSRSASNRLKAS

[13] = target: Serine/threonine-protein kinase PLK1 (Homo sapiens) (UniProt P53350); details: at 1 µM
[14] = target: T5, Dual specificity protein kinase TTK (Homo sapiens) (UniProt P33981); details: at 0.1 µM
T5 sequence (whole entry): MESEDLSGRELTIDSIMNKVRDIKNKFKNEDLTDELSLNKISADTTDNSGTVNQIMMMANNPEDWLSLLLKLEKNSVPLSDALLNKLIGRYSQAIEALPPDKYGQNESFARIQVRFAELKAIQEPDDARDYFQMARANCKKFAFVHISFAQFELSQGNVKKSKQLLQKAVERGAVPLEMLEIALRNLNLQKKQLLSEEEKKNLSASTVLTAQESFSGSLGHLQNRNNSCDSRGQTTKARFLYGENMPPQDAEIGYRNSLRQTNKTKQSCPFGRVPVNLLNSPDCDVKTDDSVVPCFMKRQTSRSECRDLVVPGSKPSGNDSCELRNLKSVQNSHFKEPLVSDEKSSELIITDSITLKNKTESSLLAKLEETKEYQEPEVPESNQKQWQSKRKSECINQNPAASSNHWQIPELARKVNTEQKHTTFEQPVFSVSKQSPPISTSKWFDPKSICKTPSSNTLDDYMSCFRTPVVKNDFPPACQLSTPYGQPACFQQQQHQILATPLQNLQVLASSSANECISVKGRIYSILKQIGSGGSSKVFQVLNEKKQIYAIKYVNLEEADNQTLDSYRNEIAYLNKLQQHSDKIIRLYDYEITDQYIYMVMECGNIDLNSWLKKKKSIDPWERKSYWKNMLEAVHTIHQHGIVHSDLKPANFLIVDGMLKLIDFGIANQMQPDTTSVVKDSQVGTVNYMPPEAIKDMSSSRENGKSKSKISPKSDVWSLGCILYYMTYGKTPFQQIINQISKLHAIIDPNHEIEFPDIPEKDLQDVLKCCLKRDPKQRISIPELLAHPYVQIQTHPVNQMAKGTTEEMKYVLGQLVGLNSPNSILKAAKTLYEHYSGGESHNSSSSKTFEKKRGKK

[15] = system: T6, Receptor-type tyrosine-protein kinase FLT3 (Homo sapiens), P36888 [D835Y]; details: at 1 µM
T6 sequence (whole entry): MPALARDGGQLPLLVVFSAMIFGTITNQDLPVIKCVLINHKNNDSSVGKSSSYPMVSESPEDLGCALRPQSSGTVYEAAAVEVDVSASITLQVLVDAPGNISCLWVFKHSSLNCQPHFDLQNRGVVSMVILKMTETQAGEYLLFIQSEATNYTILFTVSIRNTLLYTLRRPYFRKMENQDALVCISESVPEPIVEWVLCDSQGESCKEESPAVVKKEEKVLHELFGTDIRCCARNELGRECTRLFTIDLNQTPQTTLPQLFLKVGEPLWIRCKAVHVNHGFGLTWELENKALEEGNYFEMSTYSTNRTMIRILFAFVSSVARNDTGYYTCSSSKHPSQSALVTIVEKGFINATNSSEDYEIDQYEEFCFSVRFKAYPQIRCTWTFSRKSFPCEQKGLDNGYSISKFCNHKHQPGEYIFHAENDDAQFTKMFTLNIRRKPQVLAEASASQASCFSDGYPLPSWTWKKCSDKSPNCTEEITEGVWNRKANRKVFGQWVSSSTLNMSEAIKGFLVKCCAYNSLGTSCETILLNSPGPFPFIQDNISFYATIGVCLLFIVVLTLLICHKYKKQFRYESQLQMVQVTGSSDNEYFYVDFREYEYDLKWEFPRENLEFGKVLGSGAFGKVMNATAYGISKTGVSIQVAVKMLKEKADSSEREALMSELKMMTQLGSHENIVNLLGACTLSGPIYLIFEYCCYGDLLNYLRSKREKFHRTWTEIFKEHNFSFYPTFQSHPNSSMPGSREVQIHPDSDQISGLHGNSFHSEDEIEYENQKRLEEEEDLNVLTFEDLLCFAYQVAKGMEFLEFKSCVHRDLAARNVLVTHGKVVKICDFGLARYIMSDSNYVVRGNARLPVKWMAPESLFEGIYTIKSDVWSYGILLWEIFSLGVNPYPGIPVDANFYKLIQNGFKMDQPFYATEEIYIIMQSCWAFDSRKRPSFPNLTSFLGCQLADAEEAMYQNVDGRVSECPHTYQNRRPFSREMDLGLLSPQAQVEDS

[16] = target: Vascular endothelial growth factor receptor 3 (Homo sapiens) (UniProt P35916); details: at 0.1 µM
Vascular endothelial growth factor receptor 3 (Homo sapiens), sequence (P35916 whole entry): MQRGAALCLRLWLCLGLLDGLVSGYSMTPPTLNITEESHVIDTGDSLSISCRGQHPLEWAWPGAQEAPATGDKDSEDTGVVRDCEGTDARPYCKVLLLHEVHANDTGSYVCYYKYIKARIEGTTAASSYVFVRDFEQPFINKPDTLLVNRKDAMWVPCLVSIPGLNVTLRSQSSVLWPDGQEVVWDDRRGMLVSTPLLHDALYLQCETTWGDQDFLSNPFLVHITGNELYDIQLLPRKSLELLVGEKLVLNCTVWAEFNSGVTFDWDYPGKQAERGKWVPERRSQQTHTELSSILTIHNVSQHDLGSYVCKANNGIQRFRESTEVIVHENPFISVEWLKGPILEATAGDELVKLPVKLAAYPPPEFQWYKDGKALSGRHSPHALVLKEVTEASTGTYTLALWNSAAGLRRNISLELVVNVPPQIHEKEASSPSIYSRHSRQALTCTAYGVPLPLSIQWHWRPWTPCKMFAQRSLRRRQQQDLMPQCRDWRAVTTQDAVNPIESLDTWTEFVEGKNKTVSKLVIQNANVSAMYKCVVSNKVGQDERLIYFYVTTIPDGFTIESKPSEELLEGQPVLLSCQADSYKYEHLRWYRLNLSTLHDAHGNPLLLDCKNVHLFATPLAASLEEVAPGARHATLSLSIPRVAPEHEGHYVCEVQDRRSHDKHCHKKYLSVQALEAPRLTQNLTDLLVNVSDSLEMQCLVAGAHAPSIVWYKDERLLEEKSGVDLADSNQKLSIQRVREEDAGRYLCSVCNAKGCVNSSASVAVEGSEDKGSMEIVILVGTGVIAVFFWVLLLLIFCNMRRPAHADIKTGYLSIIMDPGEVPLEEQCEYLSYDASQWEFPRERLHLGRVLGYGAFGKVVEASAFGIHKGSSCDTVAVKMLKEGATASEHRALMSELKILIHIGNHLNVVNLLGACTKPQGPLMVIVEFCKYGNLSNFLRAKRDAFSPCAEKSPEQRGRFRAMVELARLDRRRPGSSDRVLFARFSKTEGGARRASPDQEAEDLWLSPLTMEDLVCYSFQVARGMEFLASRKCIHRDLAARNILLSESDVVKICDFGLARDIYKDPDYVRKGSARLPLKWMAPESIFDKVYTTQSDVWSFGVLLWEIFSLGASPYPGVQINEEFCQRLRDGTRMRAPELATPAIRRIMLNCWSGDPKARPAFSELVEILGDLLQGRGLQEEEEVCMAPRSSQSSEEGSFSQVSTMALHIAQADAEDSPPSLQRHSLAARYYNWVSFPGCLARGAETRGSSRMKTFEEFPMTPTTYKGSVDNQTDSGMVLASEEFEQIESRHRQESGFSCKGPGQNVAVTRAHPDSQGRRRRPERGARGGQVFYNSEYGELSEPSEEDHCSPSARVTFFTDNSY

[17] = target: Vascular endothelial growth factor receptor 3 (Homo sapiens) (UniProt P35916); details: at 1 µM
[18] = target: Macrophage colony-stimulating factor 1 receptor (Homo sapiens) (UniProt P07333); details: at 0.1 µM
Macrophage colony-stimulating factor 1 receptor (Homo sapiens), sequence (P07333 whole entry): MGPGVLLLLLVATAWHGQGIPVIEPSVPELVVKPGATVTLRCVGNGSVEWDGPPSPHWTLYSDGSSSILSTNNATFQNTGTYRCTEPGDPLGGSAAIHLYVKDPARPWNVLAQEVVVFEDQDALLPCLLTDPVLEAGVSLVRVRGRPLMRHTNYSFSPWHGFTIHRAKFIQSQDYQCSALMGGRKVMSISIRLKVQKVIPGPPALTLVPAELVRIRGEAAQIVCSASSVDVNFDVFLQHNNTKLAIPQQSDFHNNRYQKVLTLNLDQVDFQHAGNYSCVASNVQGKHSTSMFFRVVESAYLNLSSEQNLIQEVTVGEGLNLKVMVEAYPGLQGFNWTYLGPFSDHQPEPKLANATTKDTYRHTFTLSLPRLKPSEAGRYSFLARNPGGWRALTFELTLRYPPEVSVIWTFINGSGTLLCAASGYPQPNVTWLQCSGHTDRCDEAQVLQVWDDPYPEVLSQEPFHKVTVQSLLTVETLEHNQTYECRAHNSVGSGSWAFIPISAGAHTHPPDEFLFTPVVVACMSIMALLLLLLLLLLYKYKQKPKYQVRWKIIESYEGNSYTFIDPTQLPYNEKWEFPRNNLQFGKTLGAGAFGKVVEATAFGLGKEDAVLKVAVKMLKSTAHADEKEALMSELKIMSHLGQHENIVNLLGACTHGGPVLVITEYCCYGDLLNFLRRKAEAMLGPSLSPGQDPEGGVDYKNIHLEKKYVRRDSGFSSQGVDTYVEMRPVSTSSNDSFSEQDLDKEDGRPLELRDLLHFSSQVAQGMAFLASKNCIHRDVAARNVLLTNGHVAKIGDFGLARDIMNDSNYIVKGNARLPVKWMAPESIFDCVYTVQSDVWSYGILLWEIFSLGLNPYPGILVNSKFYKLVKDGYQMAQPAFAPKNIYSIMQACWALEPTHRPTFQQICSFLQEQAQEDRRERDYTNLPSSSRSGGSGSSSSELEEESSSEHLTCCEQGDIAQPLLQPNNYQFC

[19] = target: Macrophage colony-stimulating factor 1 receptor (Homo sapiens) (UniProt P07333); details: at 1 µM
[20] = target: Tyrosine-protein kinase Fyn (Homo sapiens) (UniProt P06241); details: at 0.1 µM
Tyrosine-protein kinase Fyn (Homo sapiens), sequence (P06241 2-537 limits assumed): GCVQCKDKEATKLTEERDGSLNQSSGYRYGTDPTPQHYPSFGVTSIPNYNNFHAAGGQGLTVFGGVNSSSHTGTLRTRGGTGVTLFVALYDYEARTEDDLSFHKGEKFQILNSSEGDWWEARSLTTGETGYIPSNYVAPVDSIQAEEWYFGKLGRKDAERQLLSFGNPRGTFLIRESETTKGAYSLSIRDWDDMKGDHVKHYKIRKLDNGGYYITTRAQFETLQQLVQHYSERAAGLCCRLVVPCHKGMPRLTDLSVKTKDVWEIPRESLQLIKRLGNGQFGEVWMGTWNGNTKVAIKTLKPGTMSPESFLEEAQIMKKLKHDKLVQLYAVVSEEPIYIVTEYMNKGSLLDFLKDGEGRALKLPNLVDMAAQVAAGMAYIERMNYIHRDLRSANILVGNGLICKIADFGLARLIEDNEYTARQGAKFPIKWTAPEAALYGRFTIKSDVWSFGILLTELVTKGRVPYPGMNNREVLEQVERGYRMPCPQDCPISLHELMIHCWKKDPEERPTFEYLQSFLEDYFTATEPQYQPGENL

SMILES	inhibition [1] [%]	inhibition [2] [%]	inhibition [3] [%]	inhibition [4] [%]	inhibition [5] [%]	inhibition [6] [%]	inhibition [7] [%]	inhibition [8] [%]	inhibition [9] [%]	inhibition [10] [%]	inhibition [11] [%]	inhibition [12] [%]	inhibition [13] [%]	inhibition [14] [%]	inhibition [15] [%]	inhibition [16] [%]	inhibition [17] [%]	inhibition [18] [%]	inhibition [19] [%]	inhibition [20] [%]
CNC(=O)c1sc(-n2cnc3cc(OC)c(OC)cc32)cc1OCc1ccccc1C(F)(F)F	5.28	1.76	2.01	3.26	4.32	1.25	1.86	1.64	-2.15	7.04	9.14	4.65	17.8	4.81	-2.47	3.76	6.76	-2.22	7.07	2.51
CNC(=O)c1cncc(/C=C/c2ccccc2C)c1	5.71	2.13	4.28	4.96	5.88	1.4	3.73	1.08	4.03	3.46	3.57	4.47	3.11	8.61	2.62	6.74	3.1	-0.27	4.09	-0.42
O=C(O[C@H]1CN[C@H](C#Cc2cc3ncnc(Nc4ccc(OCc5cccc(F)c5)c(Cl)c4)c3s2)C1)N1CCOCC1	9.71	3.33	4.01	6.18	8.23	1.15	2.74	4.68	3.68	5.79	13.5	3.78	4.55	12.4	-1.26	6.24	3.14	1.07	1.72	3.75
